Data taken from PubChem BioAssay (NCATS).
“And” between values parts separate entries of the source, which are not always exact repeats. Equal entries are not always repeated. Results filed as inconclusive are left out. Some structures have more than one record in an assay (separate samples or runs), and their calls can disagree. The source made the active and inactive calls. Calls follow the shape of the dose curve; as a rule, active = well fitted curve in the direction sought with a large enough effect; inconclusive = small, poorly fitted or top-dose-only effect, or another doubt; inactive = no such curve, though single readings can be large; an effect the other way counts as inactive or inconclusive.

Assays:
[1] = Viability qHTS for spleen associated tyrosine kinase inhibitor (SYKi) naive MV4-11 cells (AID 1963823); also: nearly all actives have a fitted effect of over 40% in size
In short: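 SYK inhibitor-naive MV4-11 cells, 500 per well, exposed to compounds for 72 hr at 37 C, 5% CO2. Viability read as CellTiter-Glo luminescence after 10 min at room temperature.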

[2] = Viability qHTS for spleen associated tyrosine kinase inhibitor (SYKi) drug resistant MV4-11 cells (AID 1963824); also: nearly all actives have a fitted effect of over 35% in size
In short: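 SYK-inhibitor-resistant MV4-11 AML cells were seeded at 500 per well onto compound and cultured 72 hours (37 °C, 5% CO2). CellTiter-Glo was then added, and after 10 min at room temperature, luminescence gave viability.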

[3] = Cellular viability qHTS for adrenocortical cancer (ACC) cell line SW-13 (AID 1963989); settings: SW-13 ACC cells viability, CellTiter-Glo, 48 h; activity (max response): stronger effect = lower value; also: nearly all actives have a fitted effect of over 65% in size;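 as to activity (max response): cells grown in serum-free medium with ITS supplement; % is scaled to controls: 0 for no effect and ±100 for the full control effect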
In short: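 48 h treatment, SW-13 in ITS/DMEM serum-free; doses up to 46 uM; readout CellTiter-Glo luminescence; curve fit four-parameter logistic.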

[4] = Cellular viability qHTS for adrenocortical cancer (ACC) cell line NCI-H295R (AID 1963990); also: nearly all actives have a fitted effect of over 60% in size;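 as to activity change, negative = viability loss: 0% = DMSO only wells and -100% = full killing with cytotoxic reference compound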
In short: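 Compound titrations (up to 46 uM final) are applied to NCI-H295R cultures for 48 h at 37C. Viable cell number is estimated by CellTiter-Glo signal, normalised to DMSO and doxorubicin controls.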
Potency is read from the fitted curve at half-maximal effect.

CCOC(=O)c1cc(=O)c2c(OCC(COc3cccc4oc(C(=O)OCC)cc(=O)c34)OC(=O)[C@@H](N)CCCCN)cccc2o1
inactive: Potency [1] | Potency [2] | activity (max response) [3] 4.59% | Potency [4]

NC1=N[C@@]2(c3cc(NC(=O)c4ccc(F)cn4)ccc3F)COC[C@H]2CS1
active: Potency [2] 14.8 µM
inactive: Potency [1] | activity (max response) [3] -8.2% | Potency [4]

C=C1C(=O)O[C@H]2C[C@H](C)C(/C=C/C(C)=O)=CC[C@H]12
active: Potency [1] 1.18 µM | Potency [2] 0.934 µM | Potency [3] 15.8 µM | Potency [4] 7.94 µM

N[C@@H]1CN(c2c(F)cc3c(=O)c(C(=O)O)cn([C@@H]4C[C@@H]4F)c3c2Cl)CC12CC2
inactive: Potency [1] | Potency [2] | activity (max response) [3] -10.4% | Potency [4]

CC(=O)O[C@]1(C(C)=O)CC[C@H]2[C@@H]3C[C@H](C)C4=CC(=O)CC[C@]4(C)[C@H]3CC[C@@]21C
active: Potency [1] 8.41 µM and 13.2 µM | Potency [2] 9.44 µM and 13.2 µM
inactive: activity (max response) [3] -20.8% | Potency [4]

CC(C)COC(=O)c1ccc(N)cc1
inactive: Potency [1] | Potency [2] | activity (max response) [3] 4.68% | Potency [4]

COc1cc(C(=O)NC(N)=Nc2ccc(C)c(NC(=O)c3ccc(-c4ccccc4)cc3)c2)cc(OC)c1OC
active: Potency [1] 14.8 µM | Potency [2] 8.33 µM | Potency [3] 11.2 µM

CC(C)(C)c1ccc(O)c(O)c1
active: Potency [1] 9.69 µM | Potency [2] 6.11 µM | Potency [3] 10 µM | Potency [4] 8.91 µM

NCC[C@H](O)C(=O)N[C@@H]1C[C@H](N)[C@@H](O[C@H]2O[C@H](CN)[C@@H](O)[C@H](O)[C@@H]2O)[C@H](O)[C@@H]1O[C@H]1O[C@H](CO)[C@@H](O)[C@H](N)[C@@H]1O
inactive: viability (% of control) [1] 113% [at 0.588 µM] | viability, % of control [2] 95% [at 0.588 µM] | activity (max response) [3] 11.7% | activity change, negative = viability loss [4] 7.11% [at 0.587 µM]

C[C@]12CCC(=O)C=C1CC[C@@H]1[C@@H]2[C@@H](O)C[C@@]2(C)[C@H]1CC[C@]2(O)C(=O)COC(=O)CCC(=O)O
inactive: Potency [1] | Potency [2] | activity (max response) [3] 3.9% | Potency [4]

CC[C@@]1(O)C(=O)OCc2c1cc1n(c2=O)Cc2c-1nc1ccccc1c2/C=N/OC(C)(C)C
active: Potency [1] 0.0084 µM | Potency [2] 0.006 µM | Potency [3] 0.013 µM
inactive: Potency [4]

OCCn1cc(-c2ccc3c(c2)CC/C3=N\O)c(-c2ccncc2)n1
active: Potency [1] 16.4 µM | Potency [2] 18.6 µM
inactive: activity (max response) [3] -9.16% | Potency [4]

Brc1c(NC2=NCCN2)ccc2nccnc12
inactive: Potency [1] | Potency [2] | activity (max response) [3] -5.06% | Potency [4]

CCOC(=O)C1=C(C)NC(C)=C(C(=O)OCC)C1c1ccccc1/C=C/C(=O)OC(C)(C)C
active: Potency [1] 9.44 µM | Potency [2] 4.73 µM | Potency [3] 16.4 µM | Potency [4] 6.51 µM

CCN1CCN(Cc2ccc(Nc3ncc(F)c(-c4cc(F)c5nc(C)n(C(C)C)c5c4)n3)nc2)CC1
active: Potency [1] 146 nM and 148 nM | Potency [2] 366 nM and 417 nM | Potency [3] 15.8 µM | Potency [4] 4.47 µM

Cc1c(N(C)C)c(=O)n(-c2ccccc2)n1C
inactive: Potency [1] | Potency [2] | activity (max response) [3] 10.1% | Potency [4]

Fc1ccc(-c2csc3ncnc(NCc4ccc5c(c4)OCO5)c23)cc1
active: Potency [1] 1.66 µM | Potency [2] 1.66 µM | Potency [3] 15.8 µM | Potency [4] 25.1 µM

NC12CC3CC(CC(C3)C1)C2
inactive: Potency [1] | Potency [2] | activity (max response) [3] 13.7% and -1.26% | Potency [4]

O=C(c1ccccc1)c1ccccc1
inactive: Potency [1] | Potency [2] | activity (max response) [3] 13.9% | Potency [4]

CC(=O)Nc1ccc(O)cc1
inactive: Potency [1] | Potency [2] | activity (max response) [3] -6.94% and -15.1% | Potency [4]

c1ccc(CN(CC2=NCCN2)c2ccccc2)cc1
inactive: Potency [1] | Potency [2] | activity (max response) [3] 0.264% | Potency [4]

CCOC(=O)c1cnc2c(cnn2CC)c1NN=C(C)C
inactive: Potency [1] | Potency [2] | activity (max response) [3] 7.42% | Potency [4]

Nc1ccc(S(=O)(=O)Nc2cnc3ccccc3n2)cc1
inactive: Potency [1] | Potency [2] | activity (max response) [3] 8.58% | Potency [4]

Cc1cc(N2CCOCC2)ccc1Nc1nc(NC2CCCCC2)c2[nH]cnc2n1
active: Potency [1] 0.833 µM | Potency [2] 0.461 µM | Potency [3] 25.1 µM | Potency [4] 28.2 µM

O=C(NO)c1cnc(N2C[C@H]3C[C@@H]2CN3c2cc(C(F)(F)F)ccn2)nc1
active: Potency [1] 2.35 µM | Potency [2] 2.35 µM | Potency [3] 10 µM | Potency [4] 2.82 µM

CCCCCCCCCCOc1cc2c(=O)c(C(=O)OCC)c[nH]c2cc1OCC
inactive: viability (% of control) [1] 102% [at 4.97 µM] | viability, % of control [2] 107% [at 4.97 µM] | activity (max response) [3] 0.0943% | activity change, negative = viability loss [4] -5.4% [at 3.81 µM]

C[C@@H](O)[C@@H](C)Oc1nc(Nc2ccc(S(=N)(=O)C3CC3)cc2)ncc1C(F)(F)F (some centres undefined)
inactive: activity (max response) [3] 4.29% | Potency [4]
active: Potency [1] 3.32 µM | Potency [2] 11.8 µM

C[C@H]1O[C@H](O[C@H]2[C@H](O)[C@@H](O)[C@@H](O[C@H]3[C@H](O)[C@@H](O)C(O)O[C@@H]3CO)O[C@@H]2CO)[C@H](O)[C@@H](O)[C@@H]1N[C@H]1C=C(CO)[C@@H](O)[C@H](O)[C@H]1O (some centres undefined)
inactive: Potency [1] | Potency [2] | activity (max response) [3] -4.82% | Potency [4]

O=Cc1ccc(O)c(O)c1O
inactive: Potency [1] | Potency [2] | activity (max response) [3] -7.42%
active: Potency [4] 18.4 µM

NC(=O)C1(N2CCCCC2)CCN(CCCC(=O)c2ccc(F)cc2)CC1
inactive: Potency [1] | Potency [2] | activity (max response) [3] 1.85% | Potency [4]

CCN(CC)CCCC(C)Nc1c2ccc(Cl)cc2nc2ccc(OC)cc12 (centres undefined)
active: Potency [1] 4.22 µM and 2.82 µM | Potency [2] 2.09 µM and 3.99 µM | Potency [3] 28.2 µM | Potency [4] 14.1 µM

CO[C@@]1(NC(=O)C(C(=O)O)c2ccc(O)cc2)C(=O)N2C(C(=O)O)=C(CSc3nnnn3C)CO[C@@H]21 (some centres undefined)
inactive: Potency [1] | Potency [2] | activity (max response) [3] 13.4% | Potency [4]

Nc1c2c(nc3c1CCC3)CCCC2
inactive: Potency [1] | Potency [2] | activity (max response) [3] -9.88% | Potency [4]

Nc1ccc(C(=O)O)c(O)c1
inactive: Potency [1] | Potency [2] | activity (max response) [3] 12.8% | Potency [4]

Cc1ccc(S(=O)(=O)Nc2cc(-c3ccc(C#N)s3)ccc2C)cc1
active: Potency [1] 0.0295 µM | Potency [2] 0.0332 µM | Potency [3] 0.0447 µM | Potency [4] 0.0316 µM

CN[C@H]1CC[C@@H](c2ccc(Cl)c(Cl)c2)c2ccccc21
active: Potency [1] 6.61 µM | Potency [2] 7.42 µM | Potency [3] 20.6 µM and 28.2 µM | Potency [4] 4.61 µM and 8.91 µM

CC(=O)c1ccc(O)c(C(N)=O)c1
inactive: Potency [1] | Potency [2] | activity (max response) [3] 17.1% | Potency [4]

CNC[C@H](O)[C@@H](O)[C@H](O)[C@H](O)CO
inactive: Potency [1] | Potency [2] | activity (max response) [3] 1.47% | Potency [4]

NS(=O)(=O)c1cc2c(cc1C(F)(F)F)NC(Cc1ccccc1)NS2(=O)=O (centres undefined)
inactive: Potency [1] | Potency [2] | activity (max response) [3] 1.49% | Potency [4]

C=CC(=O)Nc1cccc(Nc2nc(Nc3ccc(Oc4ccnc(C(=O)NC)c4)cc3)ncc2F)c1
active: Potency [1] 4.61 µM and 2.63 µM | Potency [2] 5.8 µM and 4.17 µM | Potency [3] 17.8 µM | Potency [4] 17.8 µM

O=c1c(-c2ccc(O)cc2)coc2c([C@@H]3O[C@H](CO)[C@@H](O)[C@H](O)[C@H]3O)c(O)ccc12
inactive: Potency [1] | Potency [2] | activity (max response) [3] 3.16% | Potency [4]

C[C@H]1C[C@H]2[C@@H]3CCC4=CC(=O)C=C[C@]4(C)[C@H]3C(=O)C[C@]2(C)[C@@]1(O)C(=O)CO
inactive: Potency [1] | Potency [2] | activity (max response) [3] -6.73% | Potency [4]

CO[C@H]1/C=C\C=C(\C)C(=O)NC2=CC(=O)C(NCCN(C)C)=C(C[C@@H](C)C[C@H](OC)[C@H](O)[C@@H](C)/C=C(/C)[C@@H]1OC(N)=O)C2=O
active: Potency [1] 0.0332 µM | Potency [2] 0.0833 µM | Potency [3] 0.282 µM | Potency [4] 2 µM

C1=C/COCc2cc(ccc2OCCN2CCCC2)Nc2nccc(n2)-c2cccc(c2)COC/1
inactive and 130 nM (active): Potency [2]
active: Potency [3] 4.47 µM | Potency [4] 5.01 µM
inactive and 118 nM (active): Potency [1]

C[C@@]1(c2ncncc2F)NC(=O)c2cc(-c3cn[nH]c3)ccc21
inactive: activity (max response) [3] -10.1% | Potency [4]
active: Potency [1] 16.6 µM | Potency [2] 20.9 µM

CC[C@H](CC[C@@H](C)[C@H]1CC[C@H]2[C@@H]3CC=C4C[C@@H](O)CC[C@]4(C)[C@H]3CC[C@]12C)C(C)C
inactive: Potency [1] | Potency [2] | activity (max response) [3] -11% | Potency [4]

O=C(OCC1(COC(=O)c2cccnc2)CCCC(COC(=O)c2cccnc2)(COC(=O)c2cccnc2)C1O)c1cccnc1
inactive: Potency [1] | Potency [2] | activity (max response) [3] 7.27% | Potency [4]

CCC[C@@H]1C[C@@H](C(=O)N[C@@H]([C@H]2O[C@H](SC)[C@H](O)[C@@H](O)[C@H]2O)[C@H](C)Cl)N(C)C1
inactive: Potency [1] | Potency [2] | activity (max response) [3] 5.6% | Potency [4]

CCN(CC)CCNC(C(=O)OCCC(C)C)c1ccccc1 (centres undefined)
inactive: Potency [1] | Potency [2] | activity (max response) [3] -2.2% | Potency [4]

O=C(O)CCCC[C@@H]1SC[C@@H]2NC(=O)N[C@@H]21
inactive: Potency [1] | Potency [2] | activity (max response) [3] -0.523% | Potency [4]
